From PubChem
D2 antag – D2 dopamine receptor (human) antagonism | P14416 | HEK293 TREx D2 cells, calcium flux, dopamine EC80 | inhibition, % at 10 µM | actives 2% (n = 340,000); in the data active = inhibition above about 30%; inactive = below that, where a call was filed; note: 0% is about no effect
Target sequence (P14416 whole entry, looked up): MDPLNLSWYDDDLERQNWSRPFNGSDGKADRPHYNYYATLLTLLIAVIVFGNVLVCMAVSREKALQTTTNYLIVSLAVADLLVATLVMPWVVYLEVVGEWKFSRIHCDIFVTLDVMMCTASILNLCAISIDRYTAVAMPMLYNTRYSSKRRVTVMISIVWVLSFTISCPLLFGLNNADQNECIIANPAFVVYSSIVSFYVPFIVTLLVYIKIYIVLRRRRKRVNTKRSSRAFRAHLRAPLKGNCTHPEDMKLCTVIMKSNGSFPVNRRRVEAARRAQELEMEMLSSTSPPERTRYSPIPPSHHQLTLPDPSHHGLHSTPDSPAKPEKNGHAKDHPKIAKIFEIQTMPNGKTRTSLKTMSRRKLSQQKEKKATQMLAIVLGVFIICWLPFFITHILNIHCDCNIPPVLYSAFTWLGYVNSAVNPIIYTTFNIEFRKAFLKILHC
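Overnight-induced (tetracycline, 30 C) HEK293 T-REx cells carrying force-coupled D2 receive a no-wash calcium dye, then compound, then EC80 dopamine at 180 s; signals are read kinetically throughout.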
D2 ag-1 – D2 dopamine receptor (human) agonism | P14416 | HEK293 T-REx D2 cells, calcium flux agonist mode | activation, % at 2 µM | actives 0.53% (n = 340,000);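 active = activation over 3 SD above normal in the single-dose calcium agonist read, cut at about 30% in these data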; note: 0% is about no effect
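HEK293 Trex D2 cells, tetracycline-induced, o/n 30 C 5% CO2; no-wash Ca dye, RT 30–90 min; 10-cycle baseline, 23 nl cpd added, kinetic Ca read 180 s; agonist hits = positive Ca response.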
D2 PAM-1 – positive allosteric modulators of human D2 dopamine receptor; AID 485347; HEK293 T-REx D2, calcium flux, EC20 dopamine potentiation; potentiation, % at 10 µM; P14416; actives 0.34% (n = 340,000);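 active = potentiation over 3 SD above the plate norm, cut at about 30% in these data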; note: 0% is about no effect
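Potentiation of an EC20 dopamine calcium response is measured in a force-coupled, tetracycline-inducible Hek293 Trex D2 line. Compound-only kinetic reads over 180 s flag agonists before dopamine addition.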
D2 PAM-2 – human D2 receptor positive allosteric modulation. actives 0.23% (n = 360,000). potentiation, % (no concentration beside the values). P14416. AID 624464. DiscoveRx D2 beta-arrestin cells, luminescence, 90 min; 100% = 57 uM dopamine signal; in the data active = potentiation above about 50%; inconclusive = mostly about 30% to 49%
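PathHunter beta-arrestin assay in DiscoveRx D2 cells. Compounds were added with an EC20 of dopamine (50 nM final) for 90 min at 37 deg C. Luminescence was read 1 h after detection reagent, with 57 uM dopamine as the EC100 control.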
D2 ag-2 – agonists of human D2 dopamine receptor (beta-arrestin); P14416; DiscoveRx PathHunter D2 beta-arrestin, luminescence, 90 min; 100% = 57 uM dopamine signal; activation, % (concentration not given with the values); actives 0.084% (n = 360,000); in the data active = activation above about 40%; inconclusive = between about 15% and that limit
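Agonist mode: compounds alone added to overnight-plated D2 PathHunter cells for 90 min at 37 C, with 57 uM final dopamine (EC100) defining full response. Beta-arrestin recruitment detected by chemiluminescent reagent, read after 1 h at ambient temperature.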
* hit, by the source's call; ? = inconclusive; . = no result given. In the library only some 2.4% were active in any assay of this set; here they are far more common.

SMILES	D2 antag	D2 ag-1	D2 PAM-1	D2 PAM-2	D2 ag-2
CCN(CC)C(=O)c1cc(-c2ccc(Cl)cc2)on1	.	0.1	-5.0	.	.
C=C(C)c1cccc(C(C)(C)NC(=O)NC2CCN(Cc3ccccc3)CC2)c1	89.2*	0.3	-30.7	-25.5	-5.8
CC(=O)N1CCN(C(=O)COC(=O)/C=C/c2ccc(C(F)(F)F)cc2)CC1	.	.	.	-1.3	-4.8
Cc1ccc(C2(C)NC(=O)N(CC(=O)Nc3ccc(S(=O)(=O)Nc4nccs4)cc3)C2=O)cc1 (stereo not drawn)	-1.4	-1.1	30.9*	3.7	2.7
COc1ccc(S(=O)(=O)N(C)C[C@@H]2OCCCC[C@H](C)Oc3ccc(NC(=O)Nc4ccc(C(F)(F)F)cc4)cc3C(=O)N([C@H](C)CO)C[C@H]2C)cc1	.	.	.	-13.1	-7.6
Cc1ccc(NC(=O)Cn2nnc(-c3ccccc3)n2)c(C)c1	.	0.2	-5.4	.	.
Cc1nc2c(-c3ccccc3)c(C)[nH]n2c(=O)c1Cc1ccccc1	42.6*	-0.3	-18.7	-12.6	5.4
CC(C)C(C(=O)Nc1ccc2c(c1)OCCO2)N1C(=O)c2ccccc2C1=O (stereo not drawn)	-5.1	0.6	-6.3	-7.7	-4.2
O=C(CN(Cc1cccs1)C(=O)CNS(=O)(=O)c1ccc(F)cc1)NCC1CCCO1 (stereo not drawn)	0.4	0.0	2.8	-18.6	-6.7
Cc1ccc(SCCC(=O)NCc2ccco2)cc1	-32.8	-0.4	35.0*	-10.2	-2.9
O=C(Nc1ccon1)Nc1ccc(F)cc1F	31.4*	-0.1	-3.1	-1.4	-2.3
CCc1ccc(CNC(=O)c2sc3nc[nH]c(=O)c3c2C)cc1	.	-3.4	-5.9	.	.
COc1ccccc1-c1nc2c(c(SCC(=O)Nc3ccccc3F)n1)Cc1c(CO)cnc(C)c1O2	.	0.5	1.9	.	.
Cc1cccc(N(CC(=O)NCc2ccco2)C(=O)CCC(=O)Nc2ccccn2)c1C	-1.5	-0.1	-4.9	-6.5	-1.8
O=C(CSc1ncccn1)NC(=O)c1ccccc1	-10.5	0.5	34.0*	8.5	-5.8
NC(=O)c1ccc(NC(=O)CN2CCN(c3ccc(Cl)cc3)CC2)cc1	.	.	6.3	-1.9	-4.1
O=C(NCCCN1CCc2ccccc2C1)Nc1ccc(Br)cc1	30.7*	0.1	-18.9	-34.1	0.5
CCOC(=O)/C(=C/c1ccc(N2CCC(c3ccccc3)=N2)cc1)C(C)=O	16.3	36.9*	-24.2	0.1	-0.9
N/C(COc1ccc(Cl)cc1Cl)=N\O	-7.1	1.1	32.3*	-17.5	-4.3
COc1ccc(C)cc1NC(=O)C(NCC(O)c1ccccc1)c1ccccc1 (stereo not drawn)	33.5*	0.2	-14.5	-7.0	-2.9
CCc1ccc(NC(=O)CC2C(=O)N(c3ccc(Cl)cc3)C(=O)N2C2CCCC2)cc1 (stereo not drawn)	.	2.9	8.3	.	.
COc1ccc2c(c1)C(C)CC(C)(C)N2C(=O)Nc1ccccc1 (stereo not drawn)	54.0*	1.2	-3.3	-1.9	1.1
COc1ccc2occ(C(C)=O)c2c1	10.8	0.8	-7.6	-11.2	1.9
Clc1ccc(OCCCN2CCCC2)cc1Cl	7.5	-0.3	-24.3	-12.1	2.7
Cc1ccc(S(=O)(=O)NCC2CCC(C(=O)NCc3ccc(F)cc3)CC2)cc1 (stereo not drawn)	.	-1.2	-3.5	.	.
SMILES	D2 antag	D2 ag-1	D2 PAM-1	D2 PAM-2	D2 ag-2
CC(=O)c1cccc(CN2CCN(CCc3ccccc3)C(CCO)C2)c1 (stereo not drawn)	34.3*	1.2	-16.8	-26.2	-2.5
NC(=S)NC1CC2C=CC1C2 (stereo not drawn)	-5.0	1.5	-1.0	-4.6	-4.6
N#Cc1cnn(Cc2ccccc2)c1/N=C/N1CCOCC1	34.2*	0.9	.	4.0	-3.0
COc1ccc2ccccc2c1CN1CCN(C)CC1	39.8*	1.2	-17.7	-34.7	-1.6
Cc1ccn2c(=O)nc(SCC(=O)Nc3cc(C)on3)nc2c1	41.6*	-0.8	-9.6	1.2	-1.0
COCCCNc1nc(N)c([N+](=O)[O-])c(NC2CCCCC2)n1	30.4*	4.3	20.2	-3.7	-0.4
O=[N+]([O-])c1ccc(OCCN2CCNCC2)cc1	31.8*	0.6	-2.9	-7.1	-2.3
COc1ccc(/C=N/NC(=O)C(=O)NCc2cccnc2)cc1OC	32.7*	0.2	2.8	4.6	-1.2
COc1ccc(N2CCN(S(=O)(=O)c3ccc4c(c3)CC(C)N4C(C)=O)CC2)cc1 (stereo not drawn)	.	-0.1	-9.8	.	.
COc1ccc(-n2cc(-c3ccccc3)c3c(N4CCCC(C)C4)ncnc32)cc1 (stereo not drawn)	.	0.0	-11.9	.	.
CCOC(=O)C1CCCCN1C(=O)CCc1c(C)nc2cc(-c3ccccc3)nn2c1C (stereo not drawn)	32.8*	0.5	5.3	-1.8	2.8
CCOC(=O)c1c(-c2cccc([N+](=O)[O-])c2)csc1NC(=O)C1CC1	-27.7	0.0	8.2	54.6*	11.0
CC(C)CC1=NN2C(=N)/C(=C\c3coc4ccccc4c3=O)C(=O)N=C2S1	-4.5	13.2	2.3	4.3	3.5
Cc1ccc(C(=O)N/N=C\c2ccc(-c3ccc(Cl)cc3)o2)cn1	17.7	0.6	30.4*	-14.4	3.1
CCOC(=O)c1cc(-c2ccccc2)n(-c2cccc(C(=O)Nc3cccc(SC)c3)c2)c1C	.	.	4.4	.	.
CCCC(=O)N(c1ccc2oc(-c3ccccc3)c(C(=O)OCC)c2c1)S(=O)(=O)c1ccc(C)cc1	.	.	-4.8	.	.
Brc1cccc(C2Nc3cccc4cccc(c34)N2)c1	-2.8	0.5	12.3	1.6	4.1
CCOC(=O)CNC(=O)c1cc(OC)cc(OC)c1	38.6*	-0.5	.	-1.2	3.7
COc1cc(C(=O)Nc2nc(C)c(Cc3ccc4c(c3)OCO4)s2)cc(OC)c1OC	39.7*	-0.3	-11.2	-6.4	-3.4
Cc1ccc(F)c(S(=O)(=O)NC(=O)C2(C)CCN2C(=O)Cc2ccc(-c3ccccc3)cc2)c1 (stereo not drawn)	.	.	.	3.1	5.7
O=c1cc(CN2CCN(Cc3ccccc3)CC2)c2cc(Cl)ccc2o1	3.7	-0.7	-7.4	-47.1	-7.6
Cc1ccc(NC(=S)NC2CCN(Cc3ccccc3)CC2)cc1	83.7*	0.3	-16.7	-34.5	-1.5
CCOC(=O)c1cc(-c2ccc(C)cc2)n(CCC(=O)NCCc2ccc(C)cc2)c1C	.	0.5	9.9	.	.
Cc1ccc(NC(=O)CSc2cc(=O)n(C)c3ccc(Cl)cc23)c(Br)c1	.	1.3	.	.	.
O=C(NCCCNCCCNC(=O)c1ccccn1)c1ccccn1	74.1*	-0.2	3.7	-25.4	-0.7
COc1ccc2nc(NC(=O)C3CC(=O)N(c4ccccc4)C3)sc2c1 (stereo not drawn)	31.2*	-0.3	5.6	-7.4	-1.2
Cc1c(Br)cccc1NC(=O)C1(C)CCN1CCc1ccccc1 (stereo not drawn)	.	.	.	-12.8	-8.7
COc1ccccc1-c1csc(C(C)(NC(C)=O)c2ccccc2)n1 (stereo not drawn)	.	.	.	-0.4	-4.6
Cc1cccc(NC(=S)NC(C)CCc2ccccc2)c1 (stereo not drawn)	-14.2	0.4	-21.3	-4.2	-2.6
CCCCCCCCC(=O)NCCOc1ccc(OC)cc1	21.1	0.3	-8.2	-1.5	-5.0
